Measured values published in PubChem BioAssay AID1159580 (chemical genetic matrix, 2015).
Screen size: about 5,500 compounds; about 2,000 (36%) were called active. Another 18% or so got no clear call; they are omitted. No stated cut-off is given here; in the data, active means normalized growth mostly below about 0.91 (no sharp cut-off); inconclusive means no clear call, values can overlap the other calls; inactive means mostly above about 0.92. The list shows a part of the results.

Experiment: chemical genetic growth profiling, strain panel (AID 1159580);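 further: tested at 20 µM; growth read once vehicle control cultures reached saturation at 30 °C; 1 = growth at the plate median or of vehicle wells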
Settings: S. cerevisiae deletion strains, growth OD

Measured: normalized growth

CCCC[C@@]1(C2CCCC2)Cc2cc(OCC(=O)O)c(Cl)c(Cl)c2C1=O
inactive: locus YAL013W, strain DEP1, stronger effect = lower value 1.02 | locus YAL040C, strain CLN3, stronger effect = lower value 1 | locus YCL061C, strain MRC1 (second series), stronger effect = lower value 1 | locus YDR363W, strain ESC2, stronger effect = lower value 0.989 | locus YER002W, strain NOP16, stronger effect = lower value 1.05 | locus YGR078C, strain PAC10, stronger effect = lower value 1.02 | locus YGR229C, strain SMI1, stronger effect = lower value 1.03 | locus YMR263W, strain SAP30, stronger effect = lower value 1 | locus YNL153C, strain GIM3, stronger effect = lower value 1.01 | locus YNL175C, strain NOP13, stronger effect = lower value 0.986 | locus YNL197C, strain WHI3, stronger effect = lower value 0.959 | locus YNL224C, strain SQS1, stronger effect = lower value 0.989 | locus YOR083W, strain WHI5 (second series), stronger effect = lower value 1 | locus YPL241C, strain CIN2, stronger effect = lower value 1
